Compound activity as filed in PubChem.
Shown are actives, neighbours in structure and some others; about 3.7% of the full set was active somewhere.
ATXN viability: cell viability loss in ATXN counter-screen. S2 cells (HEK-293 line with an ATXN2-luciferase reporter) viability, CellTiter-Fluor protease fluorescence, 24 h. actives 0.49% (n = 400,000). AID 651635. Potency, µM (series often up to 56.7 µM), usual class: cytotoxic; also: nearly all actives have a fitted effect of over 40% in size
GLP1R inv ag: GLP-1 receptor (human) inverse agonism; P43220; HEK293 GLP-1R CRE-luciferase, luminescence, 24 h; GLP-1R form is constitutively active; Potency, µM (titrated, usually from 38.3 µM), without a hit: at the top dose activity change, negative = inhibition, most hits filed as inhibitors; actives 1.6% (n = 410,000); also: % is scaled to controls: 0 for no effect and ±100 for the full control effect; nearly all actives have a fitted effect of over 55% in size
Target sequence (P43220 whole entry, looked up): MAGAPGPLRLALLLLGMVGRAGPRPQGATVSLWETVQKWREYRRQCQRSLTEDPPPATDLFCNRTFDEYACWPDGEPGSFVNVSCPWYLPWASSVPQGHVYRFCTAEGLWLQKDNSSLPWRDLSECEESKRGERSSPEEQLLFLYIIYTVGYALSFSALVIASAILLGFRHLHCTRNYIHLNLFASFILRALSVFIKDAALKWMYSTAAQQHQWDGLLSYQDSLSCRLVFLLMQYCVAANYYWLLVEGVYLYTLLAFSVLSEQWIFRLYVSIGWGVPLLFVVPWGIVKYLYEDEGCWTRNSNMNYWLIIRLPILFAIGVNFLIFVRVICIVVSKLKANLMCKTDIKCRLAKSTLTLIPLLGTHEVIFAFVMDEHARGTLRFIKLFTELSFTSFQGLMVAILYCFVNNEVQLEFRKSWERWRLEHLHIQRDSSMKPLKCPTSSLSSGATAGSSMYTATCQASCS
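GLP-1R inverse agonism mode: basal reporter luminescence in engineered HEK293 cells measured after one day of compound exposure at 37 deg C, with a 12 min room-temperature detection step.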
GLP-1R agonist: activates the human GLP-1 receptor; AID 624172; actives 0.007% (n = 380,000); P43220; HEK293 GLP-1R CRE-luciferase, luminescence, 4-6 h; cells express a hypersensitive GLP-1R form; Potency, µM (doses to about 45.6 µM), without a hit: top-dose activation, usual class: activators; also: % of control where 0% means no effect
TGFb SMAD3 inh: TGF-b pathway inhibition; HepG2 CAGA-GFP TGF-b/SMAD3 reporter, GFP fluorescence, 18 h; TGF-beta stimulated, 500 pg/mL final; Potency, µM (top dose mostly 46.1 µM), for inactives: top-dose activity, negative = inhibition, most hits filed as inhibitors; actives 1.2% (n = 410,000); also: % is scaled to controls: 0 for no effect and ±100 for the full control effect; nearly all actives have a fitted effect of over 65% in size
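HEPG2 CAGA-GFP cells (1000/well, DMEM with 1% FBS) were pre-incubated 2 h at 37 degrees C, given compound by pin tool, then stimulated with TGF-beta at 500 pg/mL final for 18 h before per-cell GFP fluorescence imaging.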
ATXN2 expr inh: reduces ATXN2 reporter expression in HEK-293 cells | Potency, µM (doses to about 57 µM), for the others: top-dose activity change, negative = inhibition, most hits filed as inhibitors | actives 0.72% (n = 360,000) | HEK-293 ATXN2-luciferase reporter, luminescence, 24 h | AID 1745845; also: % is scaled to controls: 0 for no effect and ±100 for the full control effect; nearly all actives have a fitted effect of over 55% in size
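ATXN2-luciferase reporter cells (luciferase flanked by upstream and downstream ATXN2 gene portions) were treated 24 h at 37 °C with compounds at up to 57 uM. SteadyGlo luminescence gave expression; GF-AFC fluorescence gave viability.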
HepG2 tox: HepG2 cytotoxicity, counter-screen for TGF-b inhibitors | HepG2 CAGA-GFP viability, ATP luminescence, 18 h | actives 0.76% (n = 410,000) | Potency, µM (titrated, usually from 46.1 µM), for the others: top-dose activity change, negative = cytotoxicity, actives largely listed as cytotoxic | AID 588856
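CellTiter-Glo luminescence gave cytotoxicity after 18 hours at 37 degrees C. The cells were HepG2 CAGA-GFP in 1% FBS DMEM, stimulated with 500 pg/mL TGF-beta after compound addition. %Activity was normalised to no-cell wells (complete cell-killing) and DMSO (no toxicity), and curves were fitted and classified.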
* hit, by the source's call; i = inactive; ? = inconclusive; / = no result shown; [ ] = remark or other dose. Calls follow the shape of the dose curve; as a rule, active = well fitted curve in the direction sought with a large enough effect; inconclusive = small, poorly fitted or top-dose-only effect, or another doubt; inactive = no such curve, though single readings can be large; an effect the other way counts as inactive or inconclusive. Potency is read from the fitted curve at half-maximal effect.

SMILES	ATXN viability	GLP1R inv ag	GLP-1R agonist	TGFb SMAD3 inh	ATXN2 expr inh	HepG2 tox
CCCCc1ccc(NC(=S)Nc2cccnc2)cc1	i	9%	2%	2%	20%	-5%
Cc1ccccc1NC(=O)C(C)Sc1nnc(CN2CCCC2)n1Cc1ccccc1 (stereo not drawn)	i	?	1%	1%	/	-6%
CCOC(=O)c1c(/N=C/N(C)C)sc(/C=N/Nc2ccccc2)c1-c1ccc(Cl)cc1	i	10µM*	0%	-30%	?	-6%
CC1CCN(C(=O)c2[nH]cnc2C(=O)NCC(=O)OC(C)(C)C)CC1	i	2%	-1%	-4%	8%	-23%
COc1ccccc1CC(=O)Nc1ccc2nc(Nc3cccc(Cl)c3)cc(C)c2c1	i	?	-1%	0%	0%	-16%
O=C(CNC(=O)C1COc2ccccc2O1)N/N=C\c1cccc(O)c1 (stereo not drawn)	i	1%	1%	-8%	0%	-13%
O=C(/C=C/c1cccc(F)c1)c1ccc(N2CCOCC2)cc1	i	7%	10%	13µM*	0%	-123%
C=CS(=O)(=O)O	i	/	-4%	/	/	/
CC1(C)CC2(C)OC(=N)C1(C#N)C2(C#N)C#N (stereo not drawn)	?	42%	-2%	16µM*	?	16%
OC[C@H](Cc1ccccc1)Nc1nc(Oc2ccc3c(c2)CCC3)nc2c1ncn2Cc1ccc(-c2ccccc2)cc1	/	/	/	/	139%	/
C[C@@H](/C=C/c1ccc2ccccc2c1)C1COC(=O)C[C@H]1O (stereo partly drawn)	/	/	/	-2%	/	3%
Cc1cccc(NC(=S)NC(C)(C)CC(C)(C)C)c1	i	10µM*	22%	?	?	-8%
CCCCNC(=O)C1CCN(Cc2ccc(OCc3ccccc3)cc2)CC1	i	7.1µM*	15%	48%	7%	-20%
COc1ccccc1-c1ccc2c(c1)C(C)(Cc1ccc(Cl)c(Cl)c1)C(=O)N2 (stereo not drawn)	?	?	1%	14µM*	?	-101%
O=C(/C=C/c1ccccc1Cl)c1ccccc(=O)c1O	?	?	-1%	?	25µM*	-32%
COc1ccc(OCCCC(=O)Nc2cc(S(=O)(=O)N3CCCCC3)ccc2C)cc1	i	5.6µM*	-5%	-9%	?	-3%
Cn1cc(CN(C(=O)Nc2ccc(Cl)c(Cl)c2)C2CCCCC2)c2ccccc21	i	20%	-1%	-5%	14%	-5%
COC(=O)C1=C(C(=O)c2ccccc2)C(c2ccccc2)n2nnnc2N1 (stereo not drawn)	20µM*	1%	5%	-1%	?	-19%
C[C@H](NC(=O)c1nc[nH]c1C(=O)NC(c1ccccc1)c1ccccc1)C(=O)OC(C)(C)C	?	5.6µM*	2%	?	?	-77%
CCN1CCN(C(=O)c2ccc3c(c2)c(C)c(C)n3Cc2ccccc2)CC1	i	-12%[7.66 µM]	-1%	19%	15%	-20%
COc1cccc(-c2sc3ccc(OC)cc3c2C#CC(C)(C)O)c1	i	?	10%	16µM*	-14%	-42%
Cc1cc(OC(C)C(=O)NNC(=O)Nc2ccc(F)cc2F)cc(C)c1Cl (stereo not drawn)	i	?	3%	16µM*	9%	-31%
COc1c(OC(C)=O)ccc(/C=C/c2ccc3ccccc3n2)c1[N+](=O)[O-]	22µM*	1%	-18%	?	-41%	-53%
Nc1c(C(=O)N/N=C/c2ccc(Cl)cc2)cnn1-c1ccccc1	i	8%	-11%	0%	12%	12%
NNc1ccc(Cl)nn1	i	10µM*	21%	?	30%	-42%
SMILES	ATXN viability	GLP1R inv ag	GLP-1R agonist	TGFb SMAD3 inh	ATXN2 expr inh	HepG2 tox
O=C1NC(Cc2ccc(O)cc2)c2nc3cc(F)ccc3c(=O)n2-c2cc3ccccc3cc21 (stereo not drawn)	?	?	-2%	20µM*	?	-21%
COc1cccc(C(NC(C)=O)c2ccc3cccnc3c2O)c1 (stereo not drawn)	?	?	6%	?	?	-25%
O=C(Nc1ccc(F)c(Cl)c1)C1CCCN1S(=O)(=O)c1ccc(F)cc1 (stereo not drawn)	?	?	/	-21%	-23%	-31%
O=C(Nc1ccc(OC(F)F)c(Cl)c1)Nc1ccc2c(c1)OCO2	?	?	-12%	?	-12%	11µM*
Cc1cc(C(=O)NNC(=O)CCCOc2ccccc2)c(C)o1	?	-19%	1%	7%	6%	6%
O=C(CNC(=O)c1ccc(F)cc1)N/N=C/c1cc(Br)ccc1OC(=O)/C=C/c1ccco1	?	?	-2%	?	8.9µM*	-52%
O=C(Nc1ccc(F)c(F)c1)c1cnn2c1NC(=C1CC1)C=C2C(F)(F)F	/	/	/	16%	/	20%
Cc1ccc(CNc2ncnc3sc(C(=O)N4CCC(N5CCCC(O)C5)CC4)c(C)c23)o1 (stereo not drawn)	i	/	/	/	/	/
Cc1cc(C)nc(SCc2ccc(C(=O)N/N=C/c3cccc(O)c3O)cc2)n1	?	-1%	0%	0%	?	-17%
CCn1c(CN2CCC(C)CC2)nc2cc(NC(=O)COc3ccc(Cl)c(C)c3)ccc21	?	?	/	4µM*	?	-37%
O=[N+]([O-])c1ccc(/C=N/Nc2ncccc2[N+](=O)[O-])s1	i	?	0%	-17%	-5%	5µM*
Nc1ncc([N+](=O)[O-])c(N2CCCCCC2)n1	i	?	-2%	-12%	5%	7.1µM*
COc1ccc(S(=O)(=O)NCc2cccnc2)cc1	i	-1%	0%	0%	-42%	25%
CCN(CC)/[N+]([O-])=N/Oc1ccc([N+](=O)[O-])cc1[N+](=O)[O-]	/	/	/	0%	/	-13%
CCCCN1CCc2nc(N3CCN(C)CC3)ncc2C1	i	-4%	/	-7%	8%	1%
COc1ccc(Cn2c(C(=O)O)c(CNCc3ccc(SC)cc3)c3ccc(OC)cc32)cc1	/	?	/	?	/	-70%
Cc1ccccc1CNC(=O)C1CCCCN1S(=O)(=O)c1ccc(F)cc1 (stereo not drawn)	i	?	/	-29%	-8%	-21%
Cc1ccc2c(c1)N(C(=O)CCC(=O)NCc1cccs1)CCO2	i	-6%	/	-11%	-3%	4%
CCC1CCc2sc(C(=O)NC3CCN(Cc4ccccc4)CC3)cc2C1 (stereo not drawn)	?	5µM*	8%	5%	?	-41%
Cc1cc(C)c2nc(N3CCC(C(=O)NCCCN4CCCCC4)CC3)sc2c1	?	3.2µM*	-20%	?	?	-103%
